Most compounds without a hit are left out; they make up all but 3.5% or so of the library.
Bim-Mcl-1: inhibitors of Bim-Mcl-1 interaction, human. Q07820. Bead-based flow cytometry, Bim peptide-Mcl-1 binding. inhibition, % at 10 µM. 190,000 compounds, 0.1% hits. AID 1009; in the data active = inhibition above about 40%;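 note: 0% = no compound tracer wells and 100% = peptide blocker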
Hck-Nef inh: human Hck-Nef kinase inhibition; P08631; Recombinant Hck-YEEI plus Nef, Z-Lyte FRET kinase assay; inhibition, % at 20 µM; 220,000 compounds, 0.68% hits; AID 463187;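 active = Hck-Nef kinase inhibition above about 50%, limit read from the data; inactive = inhibition below that limit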;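 note: 0% = DMSO with Hck plus Nef and 100% = Hck alone without Nef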
Target sequence (P08631 whole entry, looked up): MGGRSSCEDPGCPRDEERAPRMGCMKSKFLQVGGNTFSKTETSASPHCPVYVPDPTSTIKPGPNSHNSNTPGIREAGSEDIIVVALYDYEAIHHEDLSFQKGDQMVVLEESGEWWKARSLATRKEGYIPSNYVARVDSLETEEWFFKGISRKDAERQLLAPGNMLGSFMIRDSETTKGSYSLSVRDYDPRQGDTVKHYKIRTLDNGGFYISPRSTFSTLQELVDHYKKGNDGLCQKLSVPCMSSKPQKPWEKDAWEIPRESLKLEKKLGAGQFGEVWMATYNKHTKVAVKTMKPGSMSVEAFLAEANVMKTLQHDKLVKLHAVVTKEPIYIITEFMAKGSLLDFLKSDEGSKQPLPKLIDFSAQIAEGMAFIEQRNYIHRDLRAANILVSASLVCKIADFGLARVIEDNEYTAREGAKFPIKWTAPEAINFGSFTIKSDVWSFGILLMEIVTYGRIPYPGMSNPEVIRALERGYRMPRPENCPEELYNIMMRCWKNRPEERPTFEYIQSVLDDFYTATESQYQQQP
eIF4E 4G PPI: blocks eIF4E binding to eIF4G. P63073+Q04637. TR-FRET eIF4E-eIF4GI(517-606) binding, 2 h. inhibition, % at 21.7 µM. 220,000 compounds, 0.37% hits;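 active = inhibition above about 30%, limit read from the data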;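 note: 0% = full FRET control wells and 100% = background wells lacking eIF4GI fragment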
14-3-3 Bad inh: disrupts binding of bovine 14-3-3 zeta to phospho-Bad peptide; P63103; TR-FRET 14-3-3zeta/Dy647-pBad peptide displacement, 1 h; inhibition, % at 21.7 µM; 220,000 compounds, 0.71% hits;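 active = inhibition above about 70%, limit read from the data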;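 note: 0% = full 14-3-3 plus peptide FRET controls and 100% = background without 14-3-3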
Mcl1-Noxa inh: Mcl-1/Noxa interaction inhibition | TR-FRET Mcl-1/Noxa peptide binding, 2 h | 220,000 compounds, 1.5% hits | AID 1022 | Q07820 | inhibition, % at 21.7 µM;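 active = compounds that cut the protein-peptide binding signal by more than 50% relative to plate controls in a single-dose test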;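 note: His-tagged Mcl-1 with rhodamine Noxa BH3 peptide and terbium anti-His antibody; 0% = Mcl-1 plus Noxa peptide wells and 100% = peptide-only wells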
Mcl1 Bid PPI: Mcl-1/Bid interaction inhibition | Q07820 | TR-FRET Mcl-1/Bid-Dy647 peptide binding, 1536-well | inhibition, % at 21.7 µM | 220,000 compounds, 0.97% hits | AID 1021;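 active = compounds that cut the binding signal by more than half at the single screening dose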;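 note: His-tagged Mcl-1 with europium anti-His antibody binding Bid BH3 peptide; 0% = Mcl-1 plus peptide wells and 100% = peptide-only wells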
The depositor's hits bear a star; / = no result shown.

SMILES	Bim-Mcl-1	Hck-Nef inh	eIF4E 4G PPI	14-3-3 Bad inh	Mcl1-Noxa inh	Mcl1 Bid PPI
N#CC(=C=[N-])c1nc2ccccc2nc1-[n+]1cccc(NC(=O)c2cccs2)c1	/	-20	-6	2	39	5
O=C(c1ccccc1)c1coc2ccc(O)c(Cl)c12	0	1	-13	92*	13	-19
Cc1nc2nc(SCC(=O)c3cccc([N+](=O)[O-])c3)[nH]c2cc1Br	-7	2	-2	2	7	-30
CCOC(=O)c1nc(C)sc1-c1ccnn1S(=O)(=O)c1ccc(C)cc1	/	7	7	-1	0	69*
Cc1cc(C)cc(N2CC(O)=C(c3nc4ccccc4c(=O)[nH]3)C2=N)c1	-4	22	13	77*	-39	-180
CCOC(=O)c1ccc(NC(=O)CC2S/C(=N/N=C3/NC(=O)CS3)NC2=O)cc1 (stereo not drawn)	0	11	0	4	-48	0
O=C(NCc1cccs1)Nc1cccs1	0	0	-2	-8	0	-31
N#CC1=C(N)Oc2c(ccc3cccnc23)C1c1ccccc1 (stereo not drawn)	/	-22	8	-3	-12	-19
O=C1C=C(O)c2cccc(O)c2C1=O	/	25	-14	0	60*	-78
O=C(c1cc(=O)c2ccccc2o1)N1CCN(c2ccccc2F)CC1	41*	11	7	2	10	-12
Cc1cc2nc(CO)[nH]c2cc1C	/	18	-9	1	-1	-28
Cc1ccc(S(=O)(=O)Nc2ccccc2/C=N/c2nc3ccccc3n2C)cc1	-6	2	5	-7	5	-1
O=C1NC(=Nc2ccc3ccccc3c2)S/C1=C/c1ccco1	2	11	7	-9	64*	-66
O=C(Nc1nnc(-c2ccc(Cl)cc2)o1)Nc1ccccc1F	/	6	3	1	13	-56
CN(C)c1ccc(NC(=O)c2cn(-c3ccccc3)nc2-c2cccs2)cc1	-4	2	-7	-13	77*	28
N#Cc1ccc(CO/N=C/c2ccccc2)cc1	0	24	2	-4	-4	89*
CCOC(=O)C1=C(C)N(CC(C)C)C(=O)C1	2	21	-1	-8	-6	-35
O=[N+]([O-])c1cccc(S(=O)(=O)Nc2nc3ccccc3nc2Nc2cccc(S(=O)(=O)N3CCCCC3)c2)c1	-8	7	9	10	73*	99*
COc1ccc2o/c(=N\O)c(C(=O)Nc3ccccc3OC)cc2c1	-7	7	-6	4	60*	14
COc1ccc(/C=C2\CCc3c2nc2ccccc2c3C(=O)O)cc1OC	/	-211	-1	1	16	-16
Cc1ccc2cccc(Oc3ncnc4scc(-c5ccccc5)c34)c2n1	1	-1	1	6	29	17
CCOC(=O)Cn1c(=O)oc2cc(S(=O)(=O)Nc3ccc(N(CC)CC)cc3C)ccc21	-2	6	6	-3	54*	-12
Cc1ccc(NC(=O)C(=O)NCc2ccc(/C=C(/C#N)C(=O)NCc3cccnc3)o2)cc1	-4	0	-6	-2	6	-12
Cc1ccc(-n2cccc2/C=C2\C(=N)N3N=C(C(C)C)SC3=NC2=O)cc1	-1	22	0	-6	11	-32
COc1ccc(/C=N/NC(=O)c2ccc(N(C)S(=O)(=O)c3ccccc3)cc2)cc1OC	-7	2	0	-6	16	-4
CCOC(=O)c1cc(-c2ccccc2)n(CC(=O)N2CCCC2)c1C	-1	-2	1	8	7	94*
O=C(CN1CCN(C(=O)c2ccco2)CC1)Nc1c2c(nc3c1CCC3)CCCC2	-5	-1	3	31	-19	51*
COc1ccc2nc(NNC(=O)c3cc(=O)c4ccccc4o3)sc2c1	5	4	0	-18	72*	-47
C#CCOCCOCCOCCNc1nc(N2CCN(C(=O)[C@H](CCC(=O)O)n3cc(C(N)CC(C)C)nn3)CC2)nc(N2CCN(C(=O)[C@H](Cc3ccc(O)cc3)n3cc(C(N)CC(C)C)nn3)CC2)n1 (stereo partly drawn)	0	-10	-3	31	32	59*
